Results as given in PubChem BioAssay AID1159580 (chemical genetic matrix, 2015).
“And” between values parts separate entries of the source, which are not always exact repeats. Equal values may be shown once. Hit rate of the full screen: of about 5,500 compounds, about 2,000 (36%) were called active. Roughly 18% stayed inconclusive and do not appear here. Rule as the data show it: active = normalized growth mostly below about 0.91 (no sharp cut-off); inconclusive = no clear call, values can overlap the other calls; inactive = mostly above about 0.92. This is one part of the list.

Assay: chemical genetic growth profiling, strain panel (AID 1159580);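 also: tested at 20 µM; growth read once vehicle control cultures reached saturation at 30 °C; 1 = growth at the plate median or of vehicle wells; lower values mean less growth of the strain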
Details: S. cerevisiae deletion strains, growth OD

Measured: normalized growth

COc1cc(-c2coc3cc(OC)c(OC)c(OC)c3c2=O)cc(OC)c1OC
inactive: locus YAL013W, strain DEP1, active compounds read low 0.994 | locus YAL021C, strain ccr4, active compounds read low 1 | locus YAL026C, strain drs2, active compounds read low 1.01 | locus YAL030W, strain snc1, active compounds read low 1.01 | locus YBL061C, strain skt5, active compounds read low 0.996 | locus YBR009C, strain hhf1, active compounds read low 0.993 | locus YBR021W, strain FUR4, active compounds read low 1.02 | locus YBR023C, strain chs3, active compounds read low 0.991 | locus YBR171W, strain sec66, active compounds read low 0.99 | locus YBR229C, strain ROT2, active compounds read low 1 | locus YBR231C, strain swc5, active compounds read low 0.969 | locus YBR279W, strain paf1, active compounds read low 1.01 | locus YCL011C, strain gbp2, active compounds read low 1 | locus YCL016C, strain dcc1, active compounds read low 0.987 | locus YCL029C, strain bik1, active compounds read low 0.973 | locus YCL061C, strain MRC1, active compounds read low 1.01 | locus YCL069W, strain vba3, active compounds read low 1.01 | locus YCR088W, strain abp1, active compounds read low 1.01 | locus YDL005C, strain med2, active compounds read low 0.996 | locus YDL035C, strain GPR1, active compounds read low 1.03 | locus YDL040C, strain nat1, active compounds read low 0.995 | locus YDL074C, strain BRE1, active compounds read low 1.02 | locus YDL101C, strain DUN1, active compounds read low 0.981 | locus YDL185W, strain tfp1, active compounds read low 0.968 | locus YDL192W, strain arf1, active compounds read low 1.03 | locus YDR001C, strain nth1, active compounds read low 0.999 | locus YDR069C, strain doa4, active compounds read low 1.01 | locus YDR101C, strain arx1, active compounds read low 1.06 | locus YDR137W, strain rgp1, active compounds read low 1.01 | locus YDR159W, strain sac3, active compounds read low 0.947 | locus YDR162C, strain NBP2, active compounds read low 1.03 | locus YDR195W, strain ref2 0.963 | locus YDR297W, strain sur2, active compounds read low 1.01 | locus YDR318W, strain mcm21, active compounds read low 0.993 | locus YDR334W, strain swr1, active compounds read low 0.994 | locus YDR335W, strain msn5, active compounds read low 1 | locus YDR388W, active compounds read low 0.985 | locus YDR392W, strain spt3, active compounds read low 0.888 | locus YDR502C, strain sam2, active compounds read low 0.985 | locus YEL003W, strain gim4, active compounds read low 0.992 | locus YEL037C, strain rad23, active compounds read low 1 | locus YEL061C, strain CIN8 (second series), active compounds read low 1 | locus YEL061C, strain CIN8, active compounds read low 0.994 | locus YER015W, strain faa2, active compounds read low 1 | locus YER016W, strain bim1, active compounds read low 0.999 | locus YER110C, active compounds read low 0.968 | locus YER111C, strain swi4, active compounds read low 0.989 | locus YER155C, strain BEM2 (second series), active compounds read low 0.968 | locus YER155C, strain BEM2, active compounds read low 0.984 | locus YER167W, strain BCK2, active compounds read low 1 | locus YFR010W, strain ubp6, active compounds read low 0.996 | locus YGL078C, strain dbp3, active compounds read low 0.975 | locus YGL086W, strain mad1, active compounds read low 1.01 | locus YGL167C, strain pmr1, active compounds read low 1 | locus YGL173C, strain kem1, active compounds read low 1 | locus YGL227W, strain vid30, active compounds read low 0.99 | locus YGL240W, strain doc1, active compounds read low 0.987 | locus YGL248W, strain PDE1, active compounds read low 0.965 | locus YGL253W, strain hxk2, active compounds read low 0.996 | locus YGR135W, strain pre9, active compounds read low 0.952 | locus YGR252W, strain gcn5, active compounds read low 1.01 | locus YHR013C, strain ard1, active compounds read low 0.996 | locus YHR027C, strain rpn1, active compounds read low 0.997 | locus YHR030C, strain SLT2, active compounds read low 0.997 and 1.06 | locus YHR079C, strain IRE1 (second series), active compounds read low 0.992 | locus YHR079C, strain IRE1, active compounds read low 1.02 | locus YHR094C, strain hxt1, active compounds read low 1 | locus YHR129C, strain ARP1, active compounds read low 0.996 | locus YHR142W, strain chs7, active compounds read low 0.994 | locus YHR200W, strain rpn10, active compounds read low 1.01 | locus YIL066C, strain RNR3, active compounds read low 1 | locus YIL073C, strain SPO22, active compounds read low 0.921 | locus YIL125W, strain kgd1, active compounds read low 1.01 | locus YIR030C, strain dcg1, active compounds read low 0.989 | locus YJL092W, strain hpr5, active compounds read low 1.01 | locus YJL095W, strain BCK1 (second series), active compounds read low 1 | locus YJL095W, strain BCK1, active compounds read low 0.986 and 1.07 | locus YJL115W, strain asf1, active compounds read low 1 | locus YJL129C, strain trk1, active compounds read low 0.988 | locus YJL134W, strain LCB3, active compounds read low 1 | locus YJL154C, strain vps35, active compounds read low 0.99 | locus YJL164C, strain tpk1, active compounds read low 1 | locus YJL166W, strain qcr8, active compounds read low 0.999 | locus YJL168C, strain set2, active compounds read low 0.993 | locus YJL187C, strain SWE1 (second series), active compounds read low 0.968 | locus YJR043C, strain POL32, active compounds read low 1.04
